Our source for the outcome and AC50 values is PubChem BioAssay (EPA / NIEHS).

Structures are written as SMILES. Calls of active or inactive are those of the source. Rule for the calls: active = hit-call score of the fitted dose curve at least 0.9, where 1 is the maximum; inactive = score below 0.9.

A short description of test [1]: CEETOX_H295R_PROG: CeeTox H295R High-throughput Steroidogenesis Assay for Progesterone (PROG) (AID 2283442).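 For AC50: human H295R adrenal cells primed with 10 µM forskolin before dosing; progesterone secreted into medium by H295R cells measured by HPLC-MS/MS.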 The conditions noted are these: actives raise or lower the signal. The method, boiled down: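 Steps: seed H295R cells and let them adhere overnight; prime 48 h with 10 uM forskolin; dose with compound in DMSO at 0.1% final for 48 h; extract medium steroids with MTBE; measure progesterone by LC-MS/MS. MTT viability was run in the same wells.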

Test [2] can be described thus: CEETOX_H295R_ESTRADIOL: CeeTox H295R High-throughput Steroidogenesis Assay for Estradiol (AID 2283440).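 Note: estradiol secreted into medium quantified by LC-MS/MS after dansyl derivatisation.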 The note with it: actives raise or lower the signal. The method, boiled down: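 Estradiol secreted into the medium was measured by tandem mass spectrometry after liquid-liquid extraction and dansylation. Human H295R cells had been forskolin-primed (10 uM, 48 h) before a 48 h chemical exposure with 0.1% DMSO.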

Test [3] is described as follows: CEETOX_H295R_TESTO: CeeTox H295R High-throughput Steroidogenesis Assay for Testosterone (TESTO) (AID 2283457).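 Note: cells exposed to chemicals for 48 h before medium collection.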 The conditions noted are these: actives raise or lower the signal. The method in brief:
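H295R, passage ≤10, 48 h dosing; media extracted with MTBE → HPLC-MS/MS for testosterone; 7-pt standard curve sets LLOQ/ULOQ; bidirectional fit vs DMSO; MTT viability same wells.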

Read-out in test [4]: Fatty acid synthase (Homo sapiens) (UniProt P49327)
Kind of test: LTEA_HepaRG_FASN: Life Technologies and Expression Analysis (LTEA) Assay for Fatty Acid Synthase (FASN) using HepaRG (AID 2283448). The conditions noted are these: mRNA level, 48 h; actives raise or lower the signal. The method in brief: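 Differentiated HepaRG cells in serum-free induction medium exposed 48 h in duplicate to eight half-log concentrations, top 100 uM, 0.5% DMSO. FASN mRNA by qRT-PCR normalised to ACTB, GAPDH, POLR2A; bidirectional fit versus DMSO.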

Read-out in test [5]: Cyclin D2 (CCND2), CCND2 (gene 894)
Kind of test: LTEA_HepaRG_CCND2: Life Technologies and Expression Analysis (LTEA) Assay for Cyclin D2 (CCND2) using HepaRG (AID 2283449). The conditions noted are these: mRNA level, 48 h; actives raise or lower the signal. The method in brief:
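Read-out is CCND2 mRNA level measured by qRT-PCR in human HepaRG liver cells and normalised to three housekeeping genes. Chemicals were applied for 48 h at up to 100 uM, with gain or loss fitted relative to 0.5% DMSO.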

Read-out in test [6]: Cyclin Dependent Kinase Inhibitor 1A (CDKN1A), CDKN1A (gene 1026)
Description: LTEA_HepaRG_CDKN1A: Life Technologies and Expression Analysis (LTEA) Assay for Cyclin Dependent Kinase Inhibitor 1A (CDKN1A) using HepaRG (AID 2283450). The conditions noted are these: mRNA level, 48 h; actives raise or lower the signal. The method in brief: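 Read-out is CDKN1A mRNA by TaqMan qRT-PCR, normalized to three housekeeping genes and fitted in both directions against the DMSO baseline. Human HepaRG cells were treated 48 h with test chemicals up to 100 uM in half-log steps, 0.5% DMSO.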

Read-out in test [7]: Cyclin D1 (CCND1), CCND1 (gene 595)
Description: LTEA_HepaRG_CCND1: Life Technologies and Expression Analysis (LTEA) Assay for Cyclin D1 (CCND1) using HepaRG (AID 2283451). The note with it: mRNA level, 48 h; actives raise or lower the signal. The method in brief: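 HepaRG plated 48 h, medium switched to serum-free induction medium, chemicals added in duplicate (top 100 uM, half-log steps, 0.5% DMSO) for 48 h, cells lysed, RNA measured by TaqMan qRT-PCR.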

Read-out in test [8]: catalase (CAT), CAT (gene 847)
Description: LTEA_HepaRG_CAT: Life Technologies and Expression Analysis (LTEA) Assay for catalase (CAT) using HepaRG (AID 2283452). The note with it: mRNA level, 48 h; actives raise or lower the signal. The method in brief:
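Expression of CAT was quantified by TaqMan qRT-PCR with ACTB/GAPDH/POLR2A normalization after 48 h chemical exposure of HepaRG. Eight-point half-log series, top 100 uM, in 0.5% DMSO; gain or loss fitted against vehicle.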

Read-out in test [9]: flavin-containing dimethylaniline monooxygenases 3 (FMO3), FMO3 (gene 2328)
Description: LTEA_HepaRG_FMO3: Life Technologies and Expression Analysis (LTEA) Assay for flavin-containing dimethylaniline monooxygenases 3 (FMO3) using HepaRG (AID 2283453). The conditions noted are these: mRNA level, 48 h; actives raise or lower the signal. The method, boiled down: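 Differentiated HepaRG cells in serum-free induction medium, exposed 48 h in duplicate to 8 half-log concentrations up to 100 uM in 0.5% DMSO. FMO3 mRNA by qRT-PCR, normalized to ACTB, GAPDH, POLR2A; bidirectional fit vs DMSO.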

Read-out in test [10]: Cytochrome P450 (CYP1A1), CYP1A1 (gene 1543)
Description: LTEA_HepaRG_CYP1A1: Life Technologies and Expression Analysis (LTEA) Assay for Cytochrome P450 (CYP1A1) using HepaRG (AID 2283454). The note with it: mRNA level, 48 h; actives raise or lower the signal. The method in brief: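 HepaRG, 48 h post-plating switched to serum-free induction medium; 8-pt conc-response (top 100 uM, half-log, 0.5% DMSO), duplicates, 48 h. Lysis in RLT, TaqMan qRT-PCR for CYP1A1; gain or loss vs DMSO.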

Read-out in test [11]: CFLAR gene, CFLAR (gene 8837)
Kind of test: LTEA_HepaRG_CFLAR: Life Technologies and Expression Analysis (LTEA) Assay for CFLAR gene using HepaRG (AID 2283455). The conditions noted are these: mRNA level, 48 h; actives raise or lower the signal. The method, boiled down:
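HepaRG, 48 h exposure, 8-pt conc-response (100 uM top, half-log), 0.5% DMSO vehicle, duplicates. CFLAR expression by qRT-PCR; ACTB/GAPDH/POLR2A normalization; gain or loss fit vs DMSO baseline.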

Read-out in test [12]: Forkhead box O1 (FOXO1), FOXO1 (gene 2308)
Description: LTEA_HepaRG_FOXO1: Life Technologies and Expression Analysis (LTEA) Assay for Forkhead box O1 (FOXO1) using HepaRG (AID 2283456). The note with it: mRNA level, 48 h; actives raise or lower the signal. The method, boiled down:
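Readout is FOXO1 transcript level by multiplexed qRT-PCR against three housekeeping genes, curve-fitted in both directions relative to 0.5% DMSO vehicle. Human HepaRG cultures received chemicals for 48 h, up to 100 uM in half-log steps.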

Read-out in test [13]: Forkhead box O3 (FOXO3), FOXO3 (gene 2309)
Kind of test: LTEA_HepaRG_FOXO3: Life Technologies and Expression Analysis (LTEA) Assay for Forkhead box O3 (FOXO3) using HepaRG (AID 2283459). The note with it: mRNA level, 48 h; actives raise or lower the signal. The method in brief: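 HepaRG, 48 h post-dose; 8 conc., half-log from 100 uM, 0.5% DMSO, duplicates; serum-free induction medium. Readout: FOXO3 mRNA, TaqMan qRT-PCR, housekeeping-normalized. Bidirectional curve fit vs DMSO baseline.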

Read-out in test [14]: ABC Transporter (ABCB1), ABCB1 (gene 5243)
Description: LTEA_HepaRG_ABCB1: Life Technologies and Expression Analysis (LTEA) Assay for ABC Transporter (ABCB1) using HepaRG (AID 2283460). The conditions noted are these: mRNA level, 48 h; actives raise or lower the signal. The method in brief: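 Expression of ABCB1 was quantified by qRT-PCR against three housekeeping genes after human HepaRG cultures received test chemicals for 48 hours. Concentrations spanned eight half-log steps topping at 100 uM in 0.5% DMSO; gain or loss of signal was fitted relative to vehicle.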

Read-out in test [15]: growth arrest and DNA damage 45 (GADD45B), GADD45B (gene 4616)
Kind of test: LTEA_HepaRG_GADD45B: Life Technologies and Expression Analysis (LTEA) Assay for growth arrest and DNA damage 45 (GADD45B) using HepaRG (AID 2283461). The note with it: mRNA level, 48 h; actives raise or lower the signal. The method, boiled down: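 HepaRG, ~100,000 cells/well, 48 h plating; serum-free induction medium; cpd 100 uM top, half-log x8, 0.5% DMSO, duplicate, 48 h; lysis in RLT, RNA isolation, qRT-PCR; norm ACTB/GAPDH/POLR2A; bidirectional fit vs DMSO.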

Read-out in test [16]: ABC Transporter (ABCC3), ABCC3 (gene 8714)
Description: LTEA_HepaRG_ABCC3: Life Technologies and Expression Analysis (LTEA) Assay for ABC Transporter (ABCC3) using HepaRG (AID 2283462). The conditions noted are these: mRNA level, 48 h; actives raise or lower the signal. The method, boiled down:
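Human HepaRG, 48 h dosing, 8-pt half-log series from 100 uM, 0.5% DMSO vehicle, duplicates. ABCC3 mRNA by TaqMan qRT-PCR, housekeeping-normalized; bidirectional curve fit vs DMSO.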

Read-out in test [17]: ABC Transporter (ABCB11), ABCB11 (gene 8647)
Description: LTEA_HepaRG_ABCB11: Life Technologies and Expression Analysis (LTEA) Assay for ABC Transporter (ABCB11) using HepaRG (AID 2283463). The conditions noted are these: mRNA level, 48 h; actives raise or lower the signal. The method, boiled down:
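ABCB11 transcript levels are read by Fluidigm TaqMan qRT-PCR after 48 h chemical treatment of human HepaRG cells. Concentrations span 100 uM downward in half-log steps with 0.5% DMSO; gain or loss is fitted against DMSO controls.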

Read-out in test [18]: Broad substrate specificity ATP-binding cassette transporter ABCG2 (Homo sapiens) (UniProt Q9UNQ0)
Kind of test: LTEA_HepaRG_ABCG2: Life Technologies and Expression Analysis (LTEA) Assay for ABC Transporter (ABCG2) using HepaRG (AID 2283465). The note with it: mRNA level, 48 h; actives raise or lower the signal. The method in brief: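 Read-out is ABCG2 mRNA induction or loss quantified by qRT-PCR after 48 h chemical treatment of human HepaRG cells, normalized to three housekeeping genes. Concentrations reached 100 uM top in half-log steps; fitting was bidirectional against 0.5% DMSO.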

Read-out in test [19]: ATP-citrate lyase (ACLY), ACLY (gene 47)
Kind of test: LTEA_HepaRG_ACLY: Life Technologies and Expression Analysis (LTEA) Assay for ATP-citrate lyase (ACLY) using HepaRG (AID 2283466). The conditions noted are these: mRNA level, 48 h; actives raise or lower the signal. The method in brief: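 HepaRG, 48 h exposure, 8-pt half-log dilutions (top 100 uM), 0.5% DMSO. Readout: ACLY mRNA, TaqMan qRT-PCR, housekeeping-normalized (ACTB/GAPDH/POLR2A). Bidirectional curve fit vs DMSO.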

Read-out in test [20]: Peroxisomal acyl-coenzyme A oxidase 1 (ACOX1) gene, ACOX1 (gene 51)
Kind of test: LTEA_HepaRG_ACOX1: Life Technologies and Expression Analysis (LTEA) Assay for Peroxisomal acyl-coenzyme A oxidase 1 (ACOX1) gene using HepaRG (AID 2283467). The note with it: mRNA level, 48 h; actives raise or lower the signal. The method in brief: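 Measured by qRT-PCR against three housekeeping genes: ACOX1 transcript change in human HepaRG cells after 48 h dosing. Concentrations ran up to 100 uM in half-log steps. Curves were fitted bidirectionally relative to 0.5% DMSO.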

Chain of Fatty acid synthase (Homo sapiens) (P49327 whole entry, looked up): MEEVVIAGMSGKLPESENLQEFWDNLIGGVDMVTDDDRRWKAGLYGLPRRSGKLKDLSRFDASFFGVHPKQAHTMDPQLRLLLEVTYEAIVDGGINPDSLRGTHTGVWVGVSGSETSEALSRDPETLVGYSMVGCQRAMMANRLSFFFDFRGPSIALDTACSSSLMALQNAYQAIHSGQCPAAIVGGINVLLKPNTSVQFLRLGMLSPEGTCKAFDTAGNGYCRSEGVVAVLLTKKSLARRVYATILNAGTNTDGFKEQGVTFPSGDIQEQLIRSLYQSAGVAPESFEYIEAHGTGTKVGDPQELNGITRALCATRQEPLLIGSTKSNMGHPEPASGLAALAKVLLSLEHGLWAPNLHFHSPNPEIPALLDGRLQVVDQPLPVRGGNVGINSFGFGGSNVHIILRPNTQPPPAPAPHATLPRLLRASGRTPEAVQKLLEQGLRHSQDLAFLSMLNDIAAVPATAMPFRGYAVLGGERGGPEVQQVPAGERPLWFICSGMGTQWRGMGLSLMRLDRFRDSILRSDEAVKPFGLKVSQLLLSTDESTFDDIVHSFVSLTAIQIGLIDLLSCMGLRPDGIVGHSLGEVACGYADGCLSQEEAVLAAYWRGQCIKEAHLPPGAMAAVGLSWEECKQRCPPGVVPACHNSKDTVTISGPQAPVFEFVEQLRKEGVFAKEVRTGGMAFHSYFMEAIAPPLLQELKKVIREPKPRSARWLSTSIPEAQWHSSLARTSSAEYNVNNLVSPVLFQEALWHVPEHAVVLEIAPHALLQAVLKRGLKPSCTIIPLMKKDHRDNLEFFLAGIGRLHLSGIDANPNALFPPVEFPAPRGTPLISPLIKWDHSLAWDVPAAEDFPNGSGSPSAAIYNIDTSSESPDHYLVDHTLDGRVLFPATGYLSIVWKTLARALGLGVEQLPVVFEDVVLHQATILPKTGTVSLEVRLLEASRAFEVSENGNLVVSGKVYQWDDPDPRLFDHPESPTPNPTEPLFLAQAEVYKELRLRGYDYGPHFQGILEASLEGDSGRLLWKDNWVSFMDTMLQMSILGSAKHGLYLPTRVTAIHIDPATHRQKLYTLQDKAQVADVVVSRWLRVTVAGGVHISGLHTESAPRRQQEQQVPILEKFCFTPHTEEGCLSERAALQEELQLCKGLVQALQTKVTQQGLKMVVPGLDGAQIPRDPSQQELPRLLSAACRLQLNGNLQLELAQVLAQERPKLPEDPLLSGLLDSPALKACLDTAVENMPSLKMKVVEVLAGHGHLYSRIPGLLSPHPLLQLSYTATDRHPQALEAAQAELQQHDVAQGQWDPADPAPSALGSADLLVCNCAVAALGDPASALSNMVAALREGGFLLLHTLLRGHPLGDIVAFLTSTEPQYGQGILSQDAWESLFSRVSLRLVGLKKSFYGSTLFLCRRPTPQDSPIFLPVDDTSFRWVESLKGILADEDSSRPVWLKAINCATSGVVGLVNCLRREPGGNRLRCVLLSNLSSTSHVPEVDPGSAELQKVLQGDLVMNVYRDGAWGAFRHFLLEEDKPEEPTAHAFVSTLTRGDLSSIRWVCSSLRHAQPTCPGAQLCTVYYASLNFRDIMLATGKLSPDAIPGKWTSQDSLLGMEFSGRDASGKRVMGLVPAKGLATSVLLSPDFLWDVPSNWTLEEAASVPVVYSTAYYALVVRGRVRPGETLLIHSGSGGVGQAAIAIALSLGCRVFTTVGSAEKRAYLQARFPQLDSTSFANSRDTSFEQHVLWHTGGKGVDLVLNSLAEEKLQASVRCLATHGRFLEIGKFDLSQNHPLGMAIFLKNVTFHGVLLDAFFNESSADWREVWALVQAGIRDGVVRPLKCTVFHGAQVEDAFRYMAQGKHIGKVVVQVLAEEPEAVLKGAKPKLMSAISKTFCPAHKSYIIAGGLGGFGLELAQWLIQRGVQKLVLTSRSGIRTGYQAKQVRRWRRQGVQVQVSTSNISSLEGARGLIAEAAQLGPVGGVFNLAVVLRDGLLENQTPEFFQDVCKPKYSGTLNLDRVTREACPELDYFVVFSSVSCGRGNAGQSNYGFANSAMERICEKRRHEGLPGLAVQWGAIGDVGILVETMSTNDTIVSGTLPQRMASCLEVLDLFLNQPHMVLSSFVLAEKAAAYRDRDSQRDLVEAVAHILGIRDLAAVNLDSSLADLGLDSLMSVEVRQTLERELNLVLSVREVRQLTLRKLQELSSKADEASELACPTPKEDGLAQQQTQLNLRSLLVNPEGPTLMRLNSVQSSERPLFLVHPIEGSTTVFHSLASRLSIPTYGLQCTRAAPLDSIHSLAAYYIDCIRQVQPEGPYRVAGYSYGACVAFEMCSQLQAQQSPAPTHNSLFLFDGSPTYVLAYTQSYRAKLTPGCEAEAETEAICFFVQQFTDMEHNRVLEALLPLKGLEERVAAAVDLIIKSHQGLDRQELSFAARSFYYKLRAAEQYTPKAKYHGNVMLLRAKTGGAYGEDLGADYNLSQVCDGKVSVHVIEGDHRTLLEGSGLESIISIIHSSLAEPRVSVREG
Chain of Broad substrate specificity ATP-binding cassette transporter ABCG2 (Homo sapiens) (Q9UNQ0 whole entry, looked up): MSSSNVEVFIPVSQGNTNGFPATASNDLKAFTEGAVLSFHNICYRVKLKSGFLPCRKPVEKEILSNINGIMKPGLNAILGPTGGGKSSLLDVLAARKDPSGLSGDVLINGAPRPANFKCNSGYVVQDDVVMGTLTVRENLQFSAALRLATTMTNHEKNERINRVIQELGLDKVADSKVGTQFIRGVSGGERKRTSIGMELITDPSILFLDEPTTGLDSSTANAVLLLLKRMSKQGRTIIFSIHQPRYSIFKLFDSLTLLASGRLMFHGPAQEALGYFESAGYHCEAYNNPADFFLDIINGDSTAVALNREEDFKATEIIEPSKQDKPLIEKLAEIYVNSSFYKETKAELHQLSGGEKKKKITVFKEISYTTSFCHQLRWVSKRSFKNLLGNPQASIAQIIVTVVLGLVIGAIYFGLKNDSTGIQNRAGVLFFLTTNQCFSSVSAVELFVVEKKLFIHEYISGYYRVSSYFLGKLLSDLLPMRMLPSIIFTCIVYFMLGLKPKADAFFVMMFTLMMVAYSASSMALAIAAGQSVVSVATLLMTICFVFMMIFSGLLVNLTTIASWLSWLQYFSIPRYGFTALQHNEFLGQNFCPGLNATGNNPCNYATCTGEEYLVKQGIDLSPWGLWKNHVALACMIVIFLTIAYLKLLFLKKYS

As to `Cc1cc(Cl)ccc1O`, the compound was called inactive in test [1].
In the case of `CC(C)(C)c1cc([N+](=O)[O-])cc(C(C)(C)C)c1O`, the outcome in test [2] and in test [1] was inactive.
As to `O=S1OC[C@@H]2[C@H](CO1)[C@]1(Cl)C(Cl)=C(Cl)[C@@]2(Cl)C1(Cl)Cl` (some centres not stated), the AC50 (commonly the concentration giving half of the maximal activity seen) in test [1] was 8.22 µM (active); in test [3], 50 µM (active).
Regarding `Oc1c(Br)cc(Br)cc1Br`, the outcome in test [2] was inactive. Moreover, in test [1], the AC50 was 41.3 µM (active).
Regarding `CCCCCCCCCCCCN(C)C`, the compound was classed as inactive in test [2] and in test [1].
With `CCOCn1c(-c2ccc(Cl)cc2)c(C#N)c(Br)c1C(F)(F)F`, the AC50 in [2] is 4.19 µM (active); in test [1], 2.1 µM (active).
Consider `CC(C)O.CC(C)O.OCCN(CCO)CCO.OCCN(CCO)CCO.[Ti]`, for which the outcome in [4], in test [5], in test [6], in test [7], in test [8] and in [9] was inactive. For the same compound, the compound was called inactive in test [10], in test [11], in test [12], in test [13], in test [14] and in test [15]. The outcome in test [16], in test [17], in test [18], in test [19] and in test [20] was inactive.
In the case of `CC(C)=CC1C(C(=O)OCc2cccc(Oc3ccccc3)c2)C1(C)C` (configuration not stated), the outcome in test [2] was inactive. In addition, the AC50 in test [1] is 25.8 µM (active).
In the case of `CCCSP(=S)(OCC)Oc1ccc(SC)cc1` (configuration not stated), in test [2], the call was inactive. Moreover, the AC50 in [1] was 6.35 µM (active).
Regarding `OCCN(CCO)CCO`, the call in test [4], in [5], in test [6], in test [7], in test [8] and in [9] was inactive. For the same compound, the outcome in test [11], in test [12], in [13], in test [14], in test [15] and in test [16] was inactive. Also, the result in test [17], in test [18], in [19] and in test [20] was inactive. Also, in test [10], the AC50 was 73.2 µM (active).
Take `Cc1cc(C)cc(C)c1`: the result in [1], in [4], in test [5], in test [6], in test [7] and in test [8] was inactive. Also, the compound was classed as inactive in [9], in test [10], in test [11], in test [12], in test [13] and in test [14]. Further, the result in test [15], in test [16], in [17], in [18], in test [19] and in test [20] was inactive.
